Shown are actives, neighbours in structure and some others; about 1.4% of the full set was active somewhere.
p53 reactivation – qHTS assay for re-activators of p53 using a Luc reporter; H1299 p53-A138V BP100-luciferase reporter, luminescence, 24 h; Potency, µM (highest dose often 92.2 µM), for inactives: at the top dose activity change, positive = activation, hits mostly activators; 320,000 compounds, 0.063% hits; AID 504706, 2011; note: potency is the fitted concentration of half-maximal effect; % of control where 0% means no effect; nearly all actives have a fitted effect of over 45% in size
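p53-null H1299 cells stably carrying temperature-sensitive p53-A138V and a BP100-luciferase reporter were pinned with compounds (4-point, 1:5 series) and held 24 hrs at 37 deg C. Luminescence was read 10 min after detection reagent.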
CCT modulator – High-Throughput Screening for Modulators of Cytosolic Chaperonin Activity; purified chaperonin ATPase assay, HTRF ADP detection, 30 min; 360,000 compounds, 0.3% hits; activity change, % (concentration not given with the values), hits read low; in the data active = activity change below about -30%; note: % is set by controls: 0 for no effect and ±100 for the full control effect
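ATPase activity: ADP formed was measured by HTRF Transcreener (665/615 nm ratio) after 30 min at 37 deg C with 10 uM ATP. Compounds screened at one 76 uM concentration against 40 or 20 nM TRiC in Tris pH 7.4/KCl/MgCl2/DTT buffer.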
MmCpn inh – Inhibitors of TCP-1 ring complex (TRiC) of Methanococcus maripaludis (MmCpn): qHTS; purified Mm-Cpn ATPase, ADP Transcreener TR-FRET; Potency, µM (top dose mostly 76.9 µM), for the others: top-dose activity, negative = inhibition, actives largely listed as inhibitors; 330,000 compounds, 0.031% hits; note: potency is the fitted concentration of half-maximal effect; % is set by controls: 0 for no effect and ±100 for the full control effect; nearly all actives have a fitted effect of over 80% in size
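Purified archaeal chaperonin (25 nM final) was preincubated with compound for 10 min at 37°C, then ATP (10 uM final) was added for 30 min at 37°C in Tris pH 7.4/KCl/MgCl2/DTT buffer. ADP was quantified by HTRF Transcreener TR-FRET.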
12-LOX inh – Primary qHTS assay for inhibitors of human arachidonate 12S-lipoxygenase (ALOX12): Round 2 | Polyunsaturated fatty acid lipoxygenase ALOX12 (Homo sapiens), P18054 | purified 12hLO, xylenol orange hydroperoxide absorbance | Potency, µM (doses to about 108 µM), for inactives: at the highest dose activity change, negative = inhibition, actives largely listed as inhibitors | 580,000 compounds, 1.1% hits; note: potency is the fitted concentration of half-maximal effect; % is set by controls: 0 for no effect and ±100 for the full control effect
Target sequence (P18054 whole entry, looked up): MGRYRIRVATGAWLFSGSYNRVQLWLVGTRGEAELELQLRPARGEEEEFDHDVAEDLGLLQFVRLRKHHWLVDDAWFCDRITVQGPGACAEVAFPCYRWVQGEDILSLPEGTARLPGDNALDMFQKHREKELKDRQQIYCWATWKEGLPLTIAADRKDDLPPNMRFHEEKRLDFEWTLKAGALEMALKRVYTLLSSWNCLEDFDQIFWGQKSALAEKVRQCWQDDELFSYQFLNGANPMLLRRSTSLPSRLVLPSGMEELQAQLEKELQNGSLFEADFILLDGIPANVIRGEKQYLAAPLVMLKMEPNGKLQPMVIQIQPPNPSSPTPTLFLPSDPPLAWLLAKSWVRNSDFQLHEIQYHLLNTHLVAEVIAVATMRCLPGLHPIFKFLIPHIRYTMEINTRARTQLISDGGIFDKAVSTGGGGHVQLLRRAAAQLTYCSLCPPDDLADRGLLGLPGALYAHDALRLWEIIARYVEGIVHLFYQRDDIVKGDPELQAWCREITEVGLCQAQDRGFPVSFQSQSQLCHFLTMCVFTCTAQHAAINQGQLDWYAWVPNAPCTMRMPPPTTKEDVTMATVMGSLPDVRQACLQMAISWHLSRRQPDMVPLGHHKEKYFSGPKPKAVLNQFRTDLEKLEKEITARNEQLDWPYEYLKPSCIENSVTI
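Hydroperoxide product was detected by ferrous iron/xylenol orange as the 573 to 405 nm absorbance ratio. Arachidonic acid at 40 uM (final) was turned over for 30 min at room temperature by 150 nM human 12hLO, pH 7.0 Hepes buffer, after 15 min compound preincubation.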
ASM inhibitor – Inhibitors of Secretory Acid Sphingomyelinase (S-ASM): qHTS. 340,000 compounds, 0.006% hits. AID 504937, 2011. placental ASM, HMU-PC fluorogenic substrate, 60 min. Potency, µM (series often up to 57.5 µM), without a hit: at the highest dose activity change, negative = inhibition, most hits filed as inhibitors. Sphingomyelin phosphodiesterase (Homo sapiens), P17405; note: potency is the fitted concentration of half-maximal effect
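qHTS format. ASM enzyme prepared from human placenta hydrolyses the fluorogenic substrate HMU-PC0 (9 uM final) over 60 min at 37 °C after a 10 min compound preincubation.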
PINK1 modulator – A Quantitative High throughput Screen to Identify Chemical Modulators of PINK1 Expression | PINK1 immunofluorescence, high-content cytometry, 24 h | Potency, µM (doses to about 76.6 µM), for inactives: at the top dose activation (PINK1 increase), hits mostly activators | 410,000 compounds, 0.2% hits; active = well fitted activation curve with a large enough effect; inconclusive = small, poorly fitted or top-dose-only effect; cell line not stated here; note: potency is the fitted concentration of half-maximal effect; % of control where 0% means no effect; nearly all actives have a fitted effect of over 65% in size
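Readout is PINK1 immunofluorescence, quantified alongside mitochondrial, cell and nuclear markers by laser-scanning microplate cytometry. Cells from a stable line were exposed to compound titrations (5 concentrations) for 24 hours, with CCCP controls.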
* = called active by the depositor; ? = inconclusive; . = no result given; [ ] = remark or other dose. Unless noted, calls come from the whole dose curve; as a rule, active = well fitted curve in the direction sought with a large enough effect; inconclusive = small, poorly fitted or top-dose-only effect, or another doubt; inactive = no such curve, though single readings can be large; an effect the other way counts as inactive or inconclusive.

SMILES	p53 reactivation	CCT modulator	MmCpn inh	12-LOX inh	ASM inhibitor	PINK1 modulator
Cc1cccc(NC(=O)c2cc(-c3ccc(C)o3)nc3ccccc23)n1	.	.	.	-116%	.	.
CCC(=O)Nc1cccc(NC(=S)NC(=O)c2ccccc2)c1	?	1	3%	-28%	-8%	0%
Cc1cc2c(c(=O)n1CCN(C)C)C(c1ccncc1)C(C#N)=C(N)O2 (centres undefined)	?	-2	2%	-8%	5%	-2%
CCOC(=O)c1cc(OC(=O)c2cccc([N+](=O)[O-])c2)n(-c2ccccc2)n1	6%	-35*	0%	-20%	1%	4%[38.3 µM]
O=C(CCc1ncc(-c2ccccc2F)o1)Nc1cccc(C(=O)NC2CC2)c1	.	.	.	39%	.	.
CCCCCCCCC(=O)Oc1ccc(C(=O)O)cc1	.	.	.	2%	.	.
CCOc1ccc2nc(NC(=O)CCn3cccc3)sc2c1	14%	0	-29%	?	0%	0%
O=C(Nc1ccc(OC(F)F)c(Cl)c1)c1ccccn1	0%	0	-4%	-12%	-2%	0%
O=C(NN1C(=O)c2cc(Br)ccc2NC1c1cc(Br)cc(Br)c1O)c1ccncc1 (centres undefined)	23%	-1	-3%	50µM*	-5%	1%
Cc1ccc(NC(=O)c2cccc(NC(=O)/C=C/c3ccco3)c2)cc1C	?	-1	-6%	40µM*	-18%	9%
Cc1cn(C2OC(COC(=O)c3ccccc3)C(O)C2O)c(=O)[nH]c1=O (centres undefined)	5%	-32*	-1%	-3%	2%	.
CC(C)CSC1=NSC2=NC(=O)/C(=C\c3cccs3)C(=N)N12	?	-2	2%	-14%	-4%	45µM*
CC(=O)Nc1ccc(NC(=O)CC2C(=O)Nc3nc(C)nn32)cc1 (centres undefined)	.	.	.	-1%	.	.
C[N+]1(CC(=O)OCCCC2CCCCC2)CCOCC1	.	.	.	11µM*	.	.
O=C(Nc1ccnn1C1CCN(Cc2ccc(OC(F)F)cc2)CC1)C1CCCC1	?	-4	3%	?	-2%	2%
O=[N+]([O-])c1ccccc1/C=C/C=N/Nc1ccc(S(=O)(=O)Nc2ccccc2)cc1[N+](=O)[O-]	.	.	.	-4%	.	.
COc1cc(/C=C/C(=O)c2cccc(O)c2)cc(Cl)c1O	.	.	.	25µM*	.	.
CN(C)CCN(CC1CCCN(Cc2ccccc2F)C1)C(=O)c1ccc(F)cc1 (centres undefined)	20µM*	-2	-6%	17%	6%	2%
Cc1cc2nc3n(c(=O)c2n1CC(=O)NC(C)c1ccccc1)CCCCC3 (centres undefined)	.	.	.	7%	.	.
Cc1ccc([C@H]2N[C@]3(CCCN(Cc4cccn4C)C3=O)[C@H]3C(=O)N(Cc4ccccc4)C(=O)[C@@H]23)cc1	.	0	.	?	.	3%
CC(c1ccccc1)N(C)C(=O)CCCc1c[nH]c2ccccc12 (centres undefined)	.	.	.	-6%	.	.
COCCn1cnnc1SCC(=O)c1c[nH]c2ccccc12	.	.	.	2%	.	.
S=C(Nc1ccc(Oc2ccc(NC(=S)NC3CCCCC3)cc2)cc1)NC1CCCCC1	16%	-2	-1%	11µM*	2%	0%
COc1ccc(Cl)cc1NC(=S)NCCSc1ccc(C)cc1	?	0	1%	45µM*	-2%	?
CCCCCNC(=O)C(c1cccc2ccccc12)n1c(=O)c(-c2ccccc2)nc2ccccc21 (centres undefined)	.	.	.	-6%	.	.
SMILES	p53 reactivation	CCT modulator	MmCpn inh	12-LOX inh	ASM inhibitor	PINK1 modulator
O=C(CC1C(=O)NCCN1C(=O)Nc1ccc(Cl)cc1)Nc1ccc(F)cc1 (centres undefined)	-9%	1	1%	40µM*	?	6%
CC(C[N+](C)(C)C)OC(=O)c1ccc2c(c1)OCO2 (centres undefined)	.	.	.	25µM*	.	.
Cc1ccc(NC(=S)NC(=O)C2CCCCC2)c(Br)c1	?	1	-1%	32µM*	-4%	19%
O=C(Nc1ccnn1C1CCN(Cc2ccc(OC3CCCC3)cc2)CC1)C1CC1	.	.	.	8.9µM*	.	.
Cc1cc(C)n(-c2nc3c(c(=O)n(CC(N)=O)c(=O)n3C)n2CCc2ccccc2)n1	.	.	.	36%	.	.
C#CCN(C[C@H]1[C@H](OC(=O)NCC2CCCCC2)[C@H](OC(=O)NCC2CCCCC2)C[C@H]2C(=O)N(c3ccccc3)C(=O)[C@@H]12)S(=O)(=O)c1ccc(C)cc1	.	0	.	45µM*	.	5%
COc1cc([N+](=O)[O-])c(OC)cc1SCc1n[nH]c(=S)n1-c1ccc(F)cc1	0%	1	-3%	45µM*	-11%	0%
COc1ccc(C(=O)/C(C#N)=N/Nc2ccc([N+](=O)[O-])cc2)cc1	11%	-3	0%	?	-3%	4.5µM*
C[C@@H]1CN(C(=O)c2ccc3c(c2)NC(C)(CCCCc2ccccc2)CO3)C[C@H](C)O1 (some centres undefined)	.	.	.	8%[176 µM]	.	.
N#Cc1c(-c2ccccc2)cc(-c2ccccc2)nc1SCC(=O)Nc1ccc(Cl)cc1	.	.	.	-14%	.	0%
CCNc1nc2ccccc2nc1C(C#N)S(=O)(=O)c1ccc(C)c(C)c1 (centres undefined)	.	.	.	14µM*	.	.
Cc1cccc(OCC(=O)N/N=C/C=C/c2ccco2)c1	13%	1	1%	?	-2%	2%
CC(CO)NC(=O)C(C)Sc1ccccc1 (centres undefined)	.	.	.	0%	.	.
CC(=O)Nc1ccc(Sc2ccccc2C(=O)O)cn1	2%	-7	0%	2µM*	0%	-1%
CC(C)C#Cc1ccc2c(c1)O[C@@H](CN(C)C(=O)c1cnccn1)[C@@H](C)CN([C@@H](C)CO)S2(=O)=O	.	-6	.	?	.	2%
CC1CCN(C(=O)Cc2n[nH]c(=O)c3ccccc23)CC1	.	.	.	-2%	.	.
S=C(Nc1ccccc1)Nc1nc2ccccc2n1CCOc1ccc(Cl)cc1	?	2	-16%	8.9µM*	-6%	-1%
Cc1ccc(S(=O)(=O)Nc2ccc3c(c2)CN(CCc2ccc(F)cc2)C(=O)C(C)O3)cc1F (centres undefined)	.	.	.	28µM*	.	.
C=CCn1c(N2CCC(C(N)=O)CC2)nc2c1c(=O)n(C)c(=O)n2C	.	.	.	16%	.	.
c1ccc(OCCN2CCC(c3nc4ccccc4s3)CC2)cc1	.	.	.	5µM*	.	.
Clc1ccccc1-c1nc(Nc2ccncc2)c2ccccc2n1	.	.	.	?	.	6%

From PubChem
